Assay outcomes as filed in PubChem BioAssay.
Hits are enriched below; roughly 5.4% of the tested compounds scored in any of these assays.
PP5 inh: PP5 phosphatase inhibitors, primary screen, biochemical, fluorescence; Serine/threonine-protein phosphatase 5 (Homo sapiens), P53041; purified PP5c, OMFP substrate fluorescence; inhibition, % at 6.7 µM; hit rate 0.18% among 320,000;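 active = inhibition above the campaign's mean inhibition across all tested compounds plus 3 SD, cut at about 9.5% in these data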
PP1 inh: PP1-alpha phosphatase inhibitors, primary screen, counter-screen for PP5 inhibitor project, biochemical, fluorescence, OMFP substrate, single point; Serine/threonine-protein phosphatase PP1-alpha catalytic subunit (Homo sapiens), P62136; purified PP1alpha; inhibition, % at 6.7 µM; hit rate 0.9% among 320,000; AID 2235, 2010;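 active = inhibition above the mean inhibition of all tested compounds plus 3 SD, computed separately for each screening campaign, cut at about 15% in these data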
Target sequence (P62136 whole entry, looked up): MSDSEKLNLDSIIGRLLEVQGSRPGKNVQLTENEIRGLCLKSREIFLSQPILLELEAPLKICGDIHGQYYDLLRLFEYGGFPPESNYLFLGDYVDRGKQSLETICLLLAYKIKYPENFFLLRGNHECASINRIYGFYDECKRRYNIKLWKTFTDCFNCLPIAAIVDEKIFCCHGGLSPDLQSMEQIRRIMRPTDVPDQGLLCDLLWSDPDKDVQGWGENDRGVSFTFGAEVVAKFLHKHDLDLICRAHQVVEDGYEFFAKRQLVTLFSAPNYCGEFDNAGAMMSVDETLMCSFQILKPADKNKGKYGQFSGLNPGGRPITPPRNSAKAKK
Calb FLC: C. albicans growth inhibition with fluconazole, primary screen, CaCi-2 strain, Alamar Blue fluorescence. C. albicans CaCi-2 (fluconazole-resistant clinical isolate) + fluconazole, 48 h. growth inhibition, % (test concentration not listed). hit rate 0.57% among 300,000;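 active = growth inhibition above about 58% in most replicates, limit read from the data, passing the limit was not always enough; inconclusive = exactly half the replicates above a set limit; inactive = most replicates below a set limit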;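 note: all wells also contain fluconazole at 8 µg/ml as a sub-toxic cotreatment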
ALR inh: inhibitors of human ALR sulfhydryl oxidase, primary screen, biochemical, H2O2 detection, HRP-luminol luminescence, single point. FAD-linked sulfhydryl oxidase ALR (Homo sapiens), P55789. purified ALR, DTT oxidation. inhibition, % (test concentration not listed). hit rate 3.8% among 290,000. AID 485317, 2010;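 active = mean replicate inhibition above about 79%, with every replicate also reaching it, limit read from the data; inconclusive = only one of the two criteria met; inactive = mean below limit and not every replicate reaching it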
Target sequence (P55789 whole entry, looked up): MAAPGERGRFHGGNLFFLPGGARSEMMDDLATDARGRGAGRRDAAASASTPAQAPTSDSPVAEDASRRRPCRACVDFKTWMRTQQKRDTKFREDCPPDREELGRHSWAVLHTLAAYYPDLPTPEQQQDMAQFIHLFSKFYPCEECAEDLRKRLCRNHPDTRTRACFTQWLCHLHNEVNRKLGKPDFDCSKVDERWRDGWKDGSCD
CSC inhib: cancer stem cell viability inhibitors, primary screen, luminescence. cancer stem cell-like cells viability. inhibition, % at 7.5 µM. hit rate 1.1% among 300,000. AID 2717, 2010; in the data active = inhibition above about 75%; inconclusive = no clear call, values can overlap the other calls; tested in HMLE shEcad cells
Of the large screens only hits and unclear results are named; the others gave an inactive call; ! = not active in a repeat.

CC(C)Cn1c(N)c(C(=O)COC(=O)c2cc(C3CC3)nc3ccccc23)c(=O)n(C)c1=O	none (no result: Calb FLC)
CSc1ccc(/C=C2\C(=N)N3N=C(CC(=O)N4CCCCC4)SC3=NC2=O)cc1	ALR inh 96
Cc1ccc(NC(=O)CSc2nnc(CNC(=O)c3ccco3)o2)cc1	none
COC(=O)c1c(NC(=O)CC2SC(N)=NC2=O)sc2c1CCC(C(C)(C)C)C2 (stereo not drawn)	CSC inhib 109
COc1ccc(C(=O)N2CCCC(Nc3ccc(F)cc3)C2)c(OC)c1 (stereo not drawn)	ALR inh 98.4
COc1cc(/C=C(\C#N)C(=O)NC(C)C)cc(Cl)c1O	ALR inh 97.2
CC(C)(C)Nc1nc(N2CCCC2)nc(N2CCCC2)n1	none
COc1ccc(-c2ncccc2O)cc1	none
O=C(CCS(=O)(=O)c1cccc2nonc12)Nc1cccc2c1CCCC2	none (no result: ALR inh)
Cc1ccc2c(=O)cc(C(=O)Nc3ccc(S(=O)(=O)Nc4onc(C)c4C)cc3)oc2c1	ALR inh 97 (no result: CSC inhib)
COC(=O)c1ccc(C(C2C(=O)CC(C)(C)CC2=O)C2C(=O)CC(C)(C)CC2=O)cc1	none
NC(=O)C1CCN(c2nc3c(S(=O)(=O)c4ccccc4)nnn3c3ccccc23)CC1	none
COc1cc(C2c3cc4c(cc3C(OC3OC5COC(c6cccs6)OC5C(O)C3O)C3COC(=O)C23)OCO4)cc(OC)c1O (stereo not drawn)	CSC inhib 101 (no result: Calb FLC)
COc1cccc(C(=O)Nc2nnc(CCS(=O)(=O)c3ccc(C)cc3)s2)c1	none
O=C(O)COc1ccc(Nc2ccccc2)cc1	ALR inh 99
O=[N+]([O-])c1cccc(NC(=S)Nc2nc(-c3ccccc3Cl)cs2)c1	CSC inhib 86.4
Cc1cc(C)c(NC(=O)C2CSCCS2)c(C)c1 (stereo not drawn)	none
Cc1nn(-c2cc(N3CCCC3)ccc2[N+](=O)[O-])c(=O)c2ccccc12	none
Cc1ccc(NC(=O)Nc2cccs2)cc1	ALR inh 98.1
Cc1ccc(CC2S/C(=N/c3ccccn3)NC2=O)cc1 (stereo not drawn)	none (no result: ALR inh)
COc1ccc(CNc2ccc3c(c2)nc(C)n3C)cc1OC	none
O=C(NNC(=S)Nc1ccc(Br)cc1)c1ccccc1	ALR inh 97 (no result: PP5 inh, PP1 inh)
CC1CCN(C(=O)CSc2nnc(N)s2)CC1	none (no result: PP5 inh, PP1 inh)
COCCNC(=O)COc1ccc(Nc2ccccc2)cc1	ALR inh 99
O=C(NNC(=S)Nc1ccc(Br)cc1)c1ccccc1Br	ALR inh 99 (no result: PP5 inh, PP1 inh)
COc1cc(C2C(C(C)=O)=C(O)C(=O)N2CCc2c[nH]c3ccccc23)ccc1O (stereo not drawn)	none
Cc1nc2sc(C#N)c(N)c2c2c1CCCC2	none
Cc1cccc(N2CCN(C(=O)c3ccccn3)CC2C)c1 (stereo not drawn)	none
CN(CCCN1c2ccccc2CCc2ccccc21)CC(=O)c1ccc(Cl)cc1	ALR inh 98.0 (no result: Calb FLC)
CC(=O)Nc1ccc(NC(=O)CSc2nnnn2-c2ccc(F)cc2)cc1	ALR inh 98
CCC(=O)Nc1ccc(N2CCOCC2)c(S(=O)(=O)Nc2ccc(Cl)cc2)c1	none (no result: Calb FLC, ALR inh)
COc1ccc(CCC(=O)N2CC(C)OC(C)C2)cc1 (stereo not drawn)	Calb FLC 89
CCOC(=O)c1sc(NC(=O)Nc2ccccc2Cl)cc1C	CSC inhib 93.7
O=C(/C=C/c1ccc2c(c1)OCO2)NCCSCc1c(Cl)cccc1Cl	CSC inhib 98
N#Cc1cc(-c2ccccc2)oc1NC(=O)c1ccccc1	ALR inh 78.8
COCCN(C(=O)CCC(=O)Nc1cc(C)on1)C(C(=O)NC(C)(C)C)c1ccccc1Cl (stereo not drawn)	none (no result: ALR inh, CSC inhib)
COc1cc(OC)c(NS(=O)(=O)c2c(C(=O)N3CCCCC3)c(C)n(C)c2C)cc1Cl	none
COc1ccc(NCc2nnc(SCC(=O)Nc3ccccc3)n2C)cc1	ALR inh 94
Cn1cc(SCC(=O)Nc2nccs2)c2ccccc21	ALR inh 97.7
CC(C)n1cnc2cc(NCc3ccccc3O)ccc21	ALR inh 99
COc1cc2c(ccc3cc(OC)c(OC)c(O)c32)cc1O	ALR inh 99
O=C(CCS(=O)(=O)c1ccccc1)Nc1nc2cc3c(cc2s1)OCCO3	Calb FLC 82
CC1CCN(C2=NN3C(=N)/C(=C\c4ccc(OC(=O)c5ccco5)cc4)C(=O)N=C3S2)CC1	CSC inhib inconclusive
CC(C)OP(=O)(c1ccc(N(C)C)cc1)C(O)c1ccccc1 (stereo not drawn)	Calb FLC 98
COc1cc(Cl)c(C)cc1NC(=O)CSc1nc2ccccc2o1	none
CCOc1ccc(-c2[nH]ncc2Oc2ccccc2OCC)c(O)c1	none
COc1ccc(C(=O)NC(=S)NNC(=O)c2ccc(C)cc2)cc1	Calb FLC 107
CCc1c(C)sc(NC(=O)c2cc(C)on2)c1C#N	ALR inh 84.9
O=C(CNC(=O)c1ccccc1Br)N/N=C/c1ccc(O)cc1	ALR inh 99
COc1cccc(N2CCN(C(=O)Nc3ccccc3Cl)CC2)c1	ALR inh 87
O=C(Cc1ccc([N+](=O)[O-])cc1)NCc1ccc2c(c1)OCO2	none (no result: ALR inh)
COc1ccc(C(=O)NCC(=O)N/N=C(\C)Cc2ccccc2)cc1	none
O=C(Nc1cccs1)Nc1ccccc1Cl	ALR inh 89.5
O=C(Cc1ccccc1)N/N=C/c1ccc(-c2ccc([N+](=O)[O-])cc2)o1	none
O=C(O)c1ccccc1CSC1=NCCS1	ALR inh 98
Fc1ccc(-[n+]2nc(Nc3ccccc3)sc2-c2cccc(Cl)c2Cl)cc1	PP1 inh 17.2
Cc1ccc2c(CN3CC(C)CC(C)C3)cc(=O)oc2c1C (stereo not drawn)	none (no result: ALR inh)
O=C(CSc1nccn1Cc1ccco1)Nc1cccc(F)c1	none
NC(=O)c1c(NC(=O)CSc2nnc(Cc3ccccc3)n2Cc2ccco2)sc2c1CCC2	ALR inh 87
Oc1ccc(-c2n[nH]c(=S)n2Cc2ccco2)cc1	ALR inh 91
CC(C)(C)c1nc(N)nc(=O)[nH]1	none
CCN(CC)c1ccc(/C=C2\C(=N)N3N=C(CC(=O)N4CCOCC4)SC3=NC2=O)cc1	ALR inh 98
O=C(O)C1CCN(C(=O)CSc2nc3ccccc3s2)CC1	none
O=C(Nc1ccccc1)OCc1cc(-c2ccccc2Cl)on1	none (no result: ALR inh)
CC(=O)Nc1ccc(NC(=O)CSc2ncc(C(=O)Nc3ccc(F)cc3)c(=O)n2C)cc1	ALR inh 99
CC(=O)Nc1ccc(NC(=O)CSc2ncc(C(=O)Nc3ccc(Cl)cc3)c(=O)n2C)cc1	ALR inh 99
Cc1ccc(-c2nc(CS(=O)CC(=O)NC3CC3)c(C)o2)cc1 (stereo not drawn)	ALR inh 99
Cc1ccc(NC2=C([N+](=O)[O-])CS(=O)(=O)C2)cc1	none
COC(=O)CCc1c(C)c(C(=O)c2cccc(OC)c2OC)c2ccccn12	none
